Records with an inconclusive call do not appear. Values without a mark were called inactive. Calls come from the whole dose curve; as a rule, active = well fitted cell-killing curve with a large enough effect in the repeat runs; inconclusive = weak or mixed curves; inactive = flat fitted curve, though single readings scatter.
Experiment: qHTS assay to identify small molecule antagonists of the estrogen receptor beta (ER-beta) signaling pathway - cell viability counter screen (AID 1259382); note: nearly all actives have a fitted effect of over 55% in size
Settings: ER-beta-UAS-bla HEK293T viability, CellTiter-Glo luminescence, 16 h; series mostly up to 92.4 µM; activity change, negative = cytotoxicity: at the top concentration
Description: U.S. Tox21 Program National Center for Advancing Translational Sciences [NCATS] NIH Chemical Genomics Center [NCGC] U.S. Environmental Protection Agency [EPA] National Institutes of Environmental Health Sciences [NIEHS] National Toxicology Program [NTP] U.S. Food and Drug Administration [FDA] Tox21 Assay Overview: Estrogen receptor (ER), a nuclear hormone receptor, plays an important role in development, metabolic homeostasis and reproduction. Two subtypes of ER, ER-alpha and ER-beta, have similar expression patterns with some uniqueness in both types. Endocrine disrupting chemicals (EDCs) and their interactions with steroid hormone receptors like ER causes disruption of normal endocrine function. To identify the compounds that inhibit ER signaling, an ER-beta-UAS-bla GripTite cell line (Life Technologies, Madison, WI, USA) containing a beta-lactamase reporter gene under the control of an UAS response element was used to screen Tox21 10K compound library. The cytotoxicity of the Tox21 compound library against the ER-beta-bla cell line was tested in parallel by measuring the cell viability using CellTiter-Glo assay in the same wells.
Tox21 Assay Protocol Summary: ER-beta-UAS-bla HEK293T cells were dispensed at 2,000 cells/4 uL of assay medium containing 2% charcoal stripped FBS per well into black wall/clear-bottom 1536-well plates using a Multidrop Combi (ThermoFisher Scientific, Waltham, MA) dispenser. After the assay plates were incubated at a 37C and 5% CO2 for 6 hr, 23 nL of compounds dissolved in DMSO, positive controls or DMSO only was transferred to the assay plate by a Pintool station (Kalypsys, San Diego, CA), followed by addition of 1 uL (1nM as final concentration) of 17-beta-estradiol (E2) in assay medium using a Flying Reagent Dispenser (FRD, Aurora Discovery, San Diego, CA). The plates were incubated at 37C and 5% CO2 for 16 hr. Then 1 uL of LiveBLAzer B/G FRET substrate was added using a Flying Reagent Dispenser, the plates were incubated at room temperature for 2 hours, and fluorescence intensity was measured by an Envision plate reader (PerkinElmer, Shelton, CT). For cell viability readout that measures cytotoxicity, 4 uL/well of CellTiter-Glo reagent was added into the assay plates using a FRD. After 30 min incubation at room temperature, the luminescence intensity in the plates was measured using a ViewLux (PerkinElmer) plate reader.
% is set by controls: 0 for no effect and ±100 for the full control effect.

Structure (SMILES)	activity change, negative = cytotoxicity
O=C(O)C(Br)CBr (stereo not given)	-6.76%
N#Cc1c(Cl)cccc1Cl	3.69%
C[N+](=O)[O-]	5.71%
CN(C)CCc1ccc(O)cc1	8.31% [at 42.5 µM]
CC(C1CC1)C(O)(Cn1cncn1)c1ccc(Cl)cc1 (stereo not given)	-11.8%
CCOC(=O)NC(=S)Nc1ccccc1NC(=S)NC(=O)OCC	-8.97%
O=[N+]([O-])c1ccc2c3c(cccc13)CC2	-2.97%
CNC(=O)Oc1ccccc1C1OCCO1	1.42%
CC(C)COP(=O)(OCC(C)C)OCC(C)C	0.671%
OC(c1ccc(F)cc1)(c1cncnc1)c1ccccc1Cl (stereo not given)	-15.6%
CCCCc1c(C)nc(NCC)[nH]c1=O	-0.375%
CCCCOP(=O)(O)OCCCC	6.78%
CC(C=O)Cc1ccc2c(c1)OCO2 (stereo not given)	3.89%
Nc1cc(Cl)ccc1O	-17.8%
CS(=O)(=O)c1cc(C(F)(F)F)ccc1C(=O)c1cnoc1C1CC1	-4.68%
O=C(Nc1ccccc1)c1ccccc1I	-8.29%
CC(C)CC#N	26.4%
CCOP(=S)(OCC)SCSP(=S)(OCC)OCC	-4.35%
COC(=O)c1ccccc1S(=O)(=O)NC(=O)Nc1nc(C)cc(C)n1	0.937%
CCNc1nc(NC(C)C)nc(OC)n1	1.83%

Structure (SMILES)	activity change, negative = cytotoxicity
CCOP(=S)(OCC)Oc1nc(Cl)n(C(C)C)n1	2.22%
Nc1n[nH]c(N)n1	-7.24%
CCN(CC)C(C)C(=O)c1ccccc1 (stereo not given)	-0.581% [at 42.5 µM]
C=CC1CC=CCC1 (stereo not given)	9.01%
CC(=O)CC(c1ccc(Cl)cc1)c1c(O)c2ccccc2oc1=O (stereo not given)	-1.36%
C[C@@H]1CN(C2CCC(C#N)(c3ccc(F)cc3)CC2)CC[C@]1(C(=O)O)c1ccccc1 (stereo not given in full)	0.764% [at 42.5 µM]
CCC/C(=N\OCC)C1=C(O)CC(CC(C)SCC)CC1=O (stereo not given)	-16.4%
ClC(Cl)Br	9.4%
O=C(CCCN1CCC(n2c(=O)[nH]c3ccccc32)CC1)c1ccc(F)cc1	-9.76% [at 42.5 µM]
CCC(=O)C(CCN(C)C)(c1ccccc1)c1ccccc1	0.219% [at 42.5 µM]
c1cc[c]([Hg][c]2ccccc2)cc1	7.35%
O=C(O)c1ccc2[nH]cc(CCCCN3CC=C(c4ccccc4)CC3)c2c1	-1.79% [at 42.5 µM]
NC(=S)C(N)=S	2.96%
CCOP(=S)(OCC)Oc1cc(-c2ccccc2)on1	-18.5%
O=C(N[C@H]1CN2CCC1CC2)c1cc2ccoc2cn1	-2.19%
O=C1OC(CCN2CCCCC2)OC1(c1ccccc1)c1ccccc1 (stereo not given)	-1.24% [at 42.5 µM]
O=C(Nc1ccccc1)N(Cc1ccc(Cl)cc1)C1CCCC1	-0.789%
CCOP(=S)(OCC)Oc1ncn(-c2ccccc2)n1	-11.1%
C=C(C)CN(CC)c1c([N+](=O)[O-])cc(C(F)(F)F)cc1[N+](=O)[O-]	3.14%
COc1ccc2c(c1OC)CN1CCc3cc4c(cc3C1C2)OCO4 (stereo not given)	-19.5% [at 42.5 µM]

From PubChem BioAssay (Tox21)
